# Source: PubChem BioAssay (National Center for Advancing Translational Sciences (NCATS))
# Shown are actives, neighbours in structure and some others; about 12% of the full set was active somewhere.
# BAZ2B inh: inhibitors of human BAZ2B bromodomain; AID 504333; Q9UIF8; hit rate 4.4% among 360,000; AlphaScreen BAZ2B-H3K14Ac peptide displacement; Potency, µM (titrated, usually from 114 µM), for inactives: top-dose activity change, negative = inhibition, hits mostly inhibitors; further: on the % scale 0 is the no-effect control and ±100 the full control effect; nearly all actives have a fitted effect of over 60% in size
#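 In this displacement format the biotinylated H3(5-23) peptide acetylated at Lys14 serves as ligand at 50 nM, with BAZ2B at 50 nM in PBS pH 7.4 containing 0.01% Tween-20. Donor and acceptor beads are 10 ug/mL final.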
# Sfp inh: blocks B. subtilis Sfp PPTase activity. Q9F4F7. Biochemical Sfp PPTase activity, qHTS. Potency, µM, for inactives: largest response in the series, negative = inhibition, actives largely listed as inhibitors. hit rate 3.5% among 310,000. AID 1490;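 further: the enzyme is Sfp with the accession as filed and its product quenches rhodamine fluorescence; 0% = enzyme reaction without inhibitor and -100% = no enzyme wells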
#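 Buffer: 50 mM Hepes-Na pH 7.6, 10 mM MgCl2, 0.01% Nonidet P-40, 0.01% BSA. Enzyme 15 nM, pre-exposed to compound 15 min; substrates then added and fluorescence change tracked over 30 min.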
# G9a block: blocks human histone lysine methyltransferase G9a; AID 504332; hit rate 8.8% among 350,000; G9a H3K9 monomethylation, AlphaScreen, 2 h; Potency, µM (top dose mostly 102 µM), for the others: at the top dose activity, negative = inhibition, actives largely listed as inhibitors; further: on the % scale 0 is the no-effect control and ±100 the full control effect; nearly all actives have a fitted effect of over 75% in size
#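 Readings reflect AlphaScreen signal from monomethyl-H3K9 antibody detection. HMT at 20 nM; substrate b-H3K9 500 nM; cofactor SAM 20 uM; 2 h RT reaction; compounds tested as titrations in qHTS with 15 min preincubation.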
# JMJD2A Tudor inh: blocks the human JMJD2A Tudor domain; O75164; AlphaScreen JMJD2A-Tudor / H3K4me3 peptide binding; Potency, µM (titrated, usually from 114 µM), inactives show at the highest dose activity change, negative = inhibition, hits mostly inhibitors; hit rate 4.4% among 390,000; further: on the % scale 0 is the no-effect control and ±100 the full control effect; nearly all actives have a fitted effect of over 50% in size
# L3MBTL1 inh: L3MBTL1 (human) inhibition; hit rate 0.66% among 230,000; Potency, µM (titrated, usually from 57.1 µM), inactives show at the highest dose activity, negative = inhibition, actives largely listed as inhibitors; Q9Y468; AlphaScreen L3MBTL1–H3K9me1 peptide binding; further: on the % scale 0 is the no-effect control and ±100 the full control effect; nearly all actives have a fitted effect of over 60% in size
#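 AlphaScreen assay: L3MBTL1 (50 nM final) was preincubated 30 min at room temperature with biotinylated H3(1-15)K9me1 peptide (75 nM final), then 30 min with library compounds; streptavidin donor and nickel chelate acceptor beads (10 ug/mL final) added, 30 min dark.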
# HP1b chromo inh: HP1-beta chromodomain-methylated histone interaction inhibition. P83916. AlphaScreen HP1-beta / biotin-H3K9me3 peptide binding. Potency, µM (series often up to 114 µM), inactives show at the highest dose activity change, negative = inhibition, most hits filed as inhibitors. hit rate 0.56% among 390,000. AID 540317; further: nearly all actives have a fitted effect of over 70% in size
#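 AlphaScreen: HP1-beta (50 nM) preformed 30 min with biotin-H3(1-18)K9me3 peptide (50 nM) in PBS pH 7.4, 0.01% Tween-20. Compound added for 30 min at RT, then streptavidin donor/nickel chelate acceptor beads (10 ug/mL) for 30 min.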
# * marks the source's active call; other numbers are inactive results; ? = inconclusive; / = not tested or not shown; [ ] = dose if it differs, or a comment. The call rests on the fitted dose curve; in most records, active means well fitted curve in the direction sought with a large enough effect; inconclusive means small, poorly fitted or top-dose-only effect, or another doubt; inactive means no such curve, though single readings can be large; an effect the other way counts as inactive or inconclusive. Potency means the concentration at half of the fitted maximal effect.
SMILES,BAZ2B inh,Sfp inh,G9a block,JMJD2A Tudor inh,L3MBTL1 inh,HP1b chromo inh
CCc1nnc(NS(=O)(=O)c2ccc(NC(=S)NC(=O)/C=C/c3ccc(C(C)C)cc3)cc2)s1,50.1µM*,?,17.8%[0.501 µM],56.2µM*,-0.2%,?
Cc1ccc(C(=O)/C=C/c2cn(CC(O)CN3CCOCC3)c3ccccc23)cc1 (stereo not given),?,-5.3%,-13.9%[59 µM],-28.1%,0.7%,-0.7%
CS(=O)(=O)N(CCC#N)Cc1ccc(/C=C2\C(=O)Nc3ccccc32)o1,-22.4%,-0.1%,44.7µM*,-30.1%,-1.2%,-10.9%
Cc1ccc2c(c1)C(=O)C(=O)N2CCCOc1ccccc1,50.1µM*,20.6%,35.5µM*,56.2µM*,?,?
Cc1ccccc1-c1cncnc1NCCN1CCOCC1,/,-28.3%,/,/,/,/
O=C(O)c1ccc(Cl)c2c1C1C=CCC1C(c1ccccn1)N2 (stereo not given),25.1µM*,3.55µM*,2µM*,/,/,/
Cc1cccc(C=Nc2ccc3c4c(cccc24)CC3)c1O,?,-23.7%,?,-29.0%,-14.0%,5.1%
C#CCOCCOCCOCCNc1nc(N2CCN(C(=O)[C@H]([C@@H](C)CC)n3cc([C@@H](N)Cc4ccc(O)cc4)nn3)CC2)nc(N2CCN(C(=O)[C@H](Cc3ccc(O)cc3)n3cc([C@@H](N)CC(C)C)nn3)CC2)n1,56.2µM*,19.3%,?,14.1µM*,-5.0%,8.5%
CC1CCc2[nH]c3ccc(C(=O)NCC4CCCO4)cc3c2C1 (stereo not given),-38.1%,/,44.7µM*,?,-14.0%,?
Cc1cc(C)n2nc(C(=O)OCC(=O)c3cc(C)n(C)c3C)nc2n1,50.1µM*,-5.4%,44.7µM*,56.2µM*,?,-6.4%
CC1(C)CC(NC(=O)c2ccc(-c3ccc([N+](=O)[O-])cc3)o2)CC(C)(C)N1,-33.1%,-22.8%,44.7µM*,-31.7%,/,15.5%
CC(C)CNC(=O)C(=O)NCCCN1CCOCC1,-7.7%,7.4%,/,-5.3%,6.5%,-10.8%
Cc1cc(Nc2ccc(C(=O)O)cc2)n2nc(C)nc2n1,9.9%,15.1%,-2.6%[59 µM],0.7%,-8.8%,47.7%
COc1ccc(CN2CCNC(=O)C2CC(=O)NCCCC2CCCC2)c(F)c1 (stereo not given),-23.3%,5.0%,-21.6%,-23.4%,/,35.4%
COc1ccccc1OCC(=O)N(Cc1cccs1)C1CCS(=O)(=O)C1 (stereo not given),6.0%,/,8.3%[59 µM],-3.4%,/,19.5%
Cc1ccc(S(=O)(=O)N2[C@@H](c3ccc(C(C)(C)C)cc3)C(C(=O)O)=CC[C@H]2c2ccc(C(C)C)cc2)cc1,/,/,/,79.4µM*,-12.5%,8.5%
Nc1cc(S(=O)(=O)Nc2ccccc2Cl)ccc1N1CCOCC1,3.6%,-5.4%,?,-5.6%,/,33.7%
CCNC(=O)NC1(C(=O)Nc2ccc3c(c2)OCCO3)CCCCC1,13.3%,-11.2%,3.8%[0.501 µM],-4.3%,48.7%,60.4%
Cc1ccc(Cl)cc1NS(=O)(=O)c1ccc2c(c1)NC(=O)CCS2,3.5%[57.1 µM],/,-1.8%[59 µM],-17.2%,/,31.0%
O=C(Nc1ccccc1)N(CCCN1CCOCC1)Cc1cccs1,12.2%,15.9%,11.5%,-18.6%,6.7%,22.9%
Cc1cccc(NC(=O)Cc2nc(-c3c[nH]c(C(=O)N4CCCC4)c3)cs2)c1,?,/,56.2µM*,?,-13.4%,-35.6%
COc1ccc(/C=C/C(=O)NC(=S)NN2CCCCC2c2cccnc2)cc1OC (stereo not given),-38.1%,-29.5%,31.6µM*,-8.8%,-12.8%,6.0%
COC(=O)c1c(NC(=O)CN2C(=O)C(=O)N(CC(C)C)C2=O)sc2c1CCCCC2,-37.8%,-28.5%,4.6%[59 µM],-27.2%,-17.2%,-17.9%
O=C(Nc1cccc([N+](=O)[O-])c1)c1ccc2nc(N3C(=O)CCC3=O)sc2c1,?,-3.7%,11.2µM*,-24.2%,-2.0%,7.2%
Oc1ccccc1Nc1ncnc2c1oc1ccccc12,-33.2%,5.7%,?,-9.4%,-2.3%,26.0%
SMILES,BAZ2B inh,Sfp inh,G9a block,JMJD2A Tudor inh,L3MBTL1 inh,HP1b chromo inh
O=C(N/N=C/c1cc(Cl)cc([N+](=O)[O-])c1O)c1cccc(S(=O)(=O)N2CCOCC2)c1,25.1µM*,/,50.1µM*,39.8µM*,?,-32.4%
CC1CN(CC(=O)NCc2ccc(Cl)cc2)CC(C)O1 (stereo not given),-2.6%,20.5%,6.3%,-1.4%,-1.6%,55.4%
Cc1cc(C(=O)NCc2ccco2)c2ccccc2n1,-13.8%,8.4%,?,-5.5%,/,28.9%
Nn1c(COc2ccccc2F)nnc1SCC(=O)NC1CCS(=O)(=O)C1 (stereo not given),10.3%,/,21.0%,-0.7%,10.8%,22.9%
C=CCc1ccccc1OCC(O)CN1CCN(c2ccc(C)cc2)CC1 (stereo not given),28.2µM*,?,12.6µM*,3.55µM*,-17.4%,?
CCCCN(C(=O)c1ccc(-c2ccc(Cl)cc2)o1)c1c(N)n(CCCC)c(=O)[nH]c1=O,-5.3%,/,20.1%[12.7 µM],-30.6%,-9.7%,18.6%
Cc1[nH]c2ccccc2c1/C=N/NC(=O)CNC(=O)c1ccccc1,-1.9%,-3.7%,/,-6.1%,-4.0%,12.5%
COC(=O)NC(c1ccccc1)[C@@]1(C(=O)OC)CCCC1=O (stereo not given in full),/,10.8%,/,/,/,/
CN(C)CCCNCC(=O)c1c(-c2ccccc2)n(C)c2ccccc12,21.5%,39.8µM*,57.5%,4.47µM*,/,?
CCCCN(C/C=C/c1ccccc1OC)Cc1ccccc1,?,-3.0%,17.8µM*,1.26µM*,-2.4%,?
O=[N+]([O-])c1cccc(-c2ccc(C(=S)N3CCN(c4ccccc4)CC3)o2)c1,?,12.6µM*,3.55µM*,?,-3.2%,?
CC(C)=CC(=O)Nc1ccc(Cl)cc1,-35.9%,5.3%,24.7%,5.4%,11.7%,54.5%
CCOc1ccc(-c2cc(NC(=O)Nc3ccccc3C(F)(F)F)c(C(=O)OC)s2)cc1,-13.2%,/,4.8%[59 µM],-1.0%,/,45.2%
N#Cc1nccnc1S(=O)(=O)c1cccs1,-1.6%,7.08µM*,3.98µM*,-17.4%,-5.6%,11.6%
CCOc1ccc(C(=O)/C=C/Nc2ccc(S(=O)(=O)Nc3onc(C)c3C)cc2)cc1,?,?,1.58µM*,-23.0%[57.1 µM],-16.4%,-10.9%
Cc1ccc(S(=O)(=O)Nc2ccc3nc(-c4cccc(Cl)c4)oc3c2)cc1,-9.1%,/,5.5%[59 µM],-22.8%,/,20.5%
O=c1[nH]c2ccc(Br)cc2c(-c2ccccc2)c1N1CCOCC1,-1.7%,20.7%,-44.4%[59 µM],-9.9%,-3.2%,38.5%
Cc1ccc(CN2C(=O)C(O)(CC(=O)c3ccc(C)cc3)c3ccccc32)cc1 (stereo not given),12.6µM*,/,11.2µM*,50.1µM*,/,?
